About 83,000 compounds went through this panel and 20% of them were active in at least one assay; those are over-represented in the sample as a whole.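 Activity criterion: percent growth below 10, measured after cells in 96-well plates were exposed to a single compound concentration for 48 hours.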 Unmarked numbers belong to inactive results. Calls of active or inactive are those of the source.
Experiments:
Test in all cases: NCI-60 one-dose screen, 48 h (100 = growth as untreated, 0 = no growth, -100 = all killed)
Details in all cases: 10 µM unless noted
NCI-H23 lung = test system: NCI-H23 lung
HOP-62 NSCLC = test system: HOP-62 NSCLC
NCI-H460 lung = test system: NCI-H460 lung
HOP-92 NSCLC = test system: HOP-92 NSCLC
NCI-H522 lung = test system: NCI-H522 lung
A549/ATCC NSCLC = test system: A549/ATCC NSCLC
786-0 renal = test system: 786-0 renal
COLO 205 colon = test system: COLO 205 colon
DU-145 prostate = test system: DU-145 prostate
K-562 leukemia = test system: K-562 leukemia
MALME-3M melanoma = test system: MALME-3M melanoma
MDA-MB-231 breast = test system: MDA-MB-231 breast
RXF 393 renal = test system: RXF 393 renal
SF-268 CNS = test system: SF-268 CNS
SF-295 CNS = test system: SF-295 CNS
SF-539 CNS = test system: SF-539 CNS
UACC-257 melanoma = test system: UACC-257 melanoma
M14 melanoma = test system: M14 melanoma
HCT-15 colon = test system: HCT-15 colon

Row | Compound | growth (NCI-H23 lung) | growth (HOP-62 NSCLC) | growth (NCI-H460 lung) | growth (HOP-92 NSCLC) | growth (NCI-H522 lung) | growth (A549/ATCC NSCLC) | growth (786-0 renal) | growth (COLO 205 colon) | growth (DU-145 prostate) | growth (K-562 leukemia) | growth (MALME-3M melanoma) | growth (MDA-MB-231 breast) | growth (RXF 393 renal) | growth (SF-268 CNS) | growth (SF-295 CNS) | growth (SF-539 CNS) | growth (UACC-257 melanoma) | growth (M14 melanoma) | growth (HCT-15 colon)
1 | CCOc1cc2c(cc1OCC)C(c1cc(C)c(O)c(C)c1)NCC2 (configuration not stated) | 100% | 107% | 100% | 88.5% | 91% | 95.5% | 94.3% | 106% | 111% | 78.6% | 99.1% | 95.7% | 99.4% | 103% | 93.1% | 109% | 94.3% | 98.5% | 91.2%
2 | CC[C@]1(O)C[C@@H]2CN(CCc3c([nH]c4ccccc34)[C@@](C(=O)OC)(c3cc4c(cc3OC)N(C)[C@H]3[C@@](O)(C(=O)OC)[C@H](OC(C)=O)[C@]5(CC)C=CCN6CC[C@]43[C@@H]65)C2)C1 | 26.8% | 35% | 4.41% (active) | -9.28% (active) | 4.5% (active) |  | 9.87% (active) | -10.8% (active) | -7.13% (active) | 15.3% | 40.9% | -15.3% (active) | 22.1% | 17.3% | 8.85% (active) | -2.89% (active) | 64.4% | 3.97% (active) | 14.6%
3 | CCCCC1COc2cccc3c2N1C=C/C3=C\C(=O)N(C)c1ccccc1 (configuration not stated) | 26.6% | 78.2% | 64% | 48.4% | 55.6% | 71.6% | 79.3% | 72.9% | 82.9% | 26.2% | 59.9% | 62.9% | 89.6% | 70.4% | 52.2% | 84% | 53% | 65.1% | 86.3%
4 | COc1ccc(Br)c(/C=C2\SC(=Nc3ccc(O)cc3)NC2=O)c1 | 92.1% | 96.2% | 102% | 83.2% | 77.2% | 87.2% | 82.8% | 102% | 98.1% | 84.4% | 89.6% | 108% | 83.7% | 74% | 98.3% | 85.4% | 102% | 97.8% | 79.3%
5 | CCOC(=O)c1c2c(c(C)n1Cc1ccc(OC)cc1)-c1oncc1CC2 | 87.7% | 62% | 99.1% | 60.6% | 99.3% | 84.8% | 79.6% | 137% | 96% | 92% | 125% | 115% | 88.1% | 81.5% | 91.3% | 79.5% | 106% | 121% | 91.3%
6 | Nc1nc2c(ncn2[C@@H]2O[C@H](CS)[C@@H](O)[C@H]2O)c(=O)[nH]1 | 102% | 100% | 102% | 103% | 97.4% | 96.6% | 106% |  | 105% | 97.2% | 97.5% | 99.3% | 111% | 99.7% | 98.2% | 102% | 94.7% | 102% | 101%
7 | O=c1oc2ccc(Br)cc2c(=O)n1-c1ccc(Br)cc1F | -38.4% (active) | -4.63% (active) | 1.55% (active) | -13.7% (active) |  | 13% | 1.72% (active) |  | 13.8% | 8.3% (active) | -28.4% (active) | -27.2% (active) | -11.5% (active) | 12% | -73.6% (active) | -3.2% (active) | -15.1% (active) | -12.4% (active) | 2.53% (active)
8 | c1ccc(-c2ccc(-c3nc4ccccc4[nH]3)cc2)cc1 | 94% | 80.5% | 95.6% | 69.7% | 94.3% | 91.8% | 88% | 102% | 95.2% | 7.32% (active) | 92.4% | 64.3% | 92.1% | 77.8% | 101% | 99% | 98% | 93.8% | 78.5%
9 | O=S(=O)(c1ccc(NC(=S)NC23CC4CC(CC(C4)C2)C3)cc1)N1CCCCC1 | 95.5% | 107% | 36.3% | -8.91% (active) | 74.3% | 72.5% | 92.3% | 119% | 41.4% | 7.73% (active) | 86.5% | 102% | 115% | 66.6% | 58.1% | 107% | 96.9% | 72.3% | 82.8%
10 | O=C(/C=C/c1ccc(Cl)cc1)c1ccc(Nc2nc(NCCO)nc(Nc3ccc(Cl)cc3)n2)cc1 | 87.6% | 80.3% | 54.3% | 63.1% | 77.8% | 51.2% | 26.9% |  | 67.7% | 37.6% | 90.3% | 62.4% | 54.3% | 60.2% | 87.2% | 64.8% | 95.8% | 64.1% | 25.9%
11 | NCCOc1ccccc1/C=C1\c2ccccc2-c2ccc([N+](=O)[O-])cc21 | 1.49% (active) | -71.1% (active) | -85.1% (active) | -1.14% (active) | 21.3% | -74.6% (active) | -41.5% (active) | -75.4% (active) | -42.3% (active) | -44.9% (active) | 26% | 17.9% | 1.55% (active) | 18.1% | 6.73% (active) | 8.01% (active) | 63.9% | 0.981% (active) | -52.7% (active)
12 | Cc1ccccc1CNC(=O)C1CN(c2ccc(Cl)cc2)N(c2ccc(Cl)cc2)C1=O (configuration not stated) | 90.6% | 83.2% | 91.4% | 96.9% | 68.5% | 64.4% | 96.7% |  | 99.7% | 51.6% | 91.1% | 84.6% | 91.6% | 83.7% | 90.1% | 98.7% | 78.6% | 90.1% | 78.8%
13 | N[C@@H](CC/[N+]([O-])=N/O)C(=O)O | 97.2% | 101% | 97.9% | 107% | 95.7% | 102% | 104% | 104% | 97.8% |  | 101% | 102% |  | 95.9% | 110% | 95% | 112% | 102% | 104%
14 | COc1ccc(CCN2CCC(CN(C)Cc3cnn(-c4ccccc4)c3)CC2)cc1 | 31.9% | 30% | 3.48% (active) | 37.3% | 43.7% | 4.78% (active) | 25.6% | 30.1% | 28.6% | 10.4% | 18.4% | 21.6% | 35% | 21% | 47.5% | 19.7% | 19.1% | -19.2% (active) | 26.2%
15 | Cc1ccc(Cc2cnc(NC(=O)CN3C(=O)/C(=C\c4ccccc4)SC3=S)s2)cc1 | 103% | 109% | 103% | 113% | 94.7% | 103% | 105% | 116% | 111% | 101% | 104% | 108% | 113% | 101% | 101% | 100% | 107% | 107% | 103%

From PubChem BioAssay (NCI)
